Experimental findings from the antibiotic and cytotoxicity screens of Wong et al. (2023) are described below.

SMILES strings stand for the structures. In all, about 39,000 compounds went through this assay and about 1,500 (3.8%) were called active. The full list was thinned out, with actives kept by preference.

For this test, the system named is HSkMC (human skeletal muscle cells). The test can be described thus: cytotoxicity call (relative viability < 0.9). The conditions noted are these: 10 µM.
As to `NC(=O)c1ccc([N+](=O)[O-])cc1Cl`, the cytotoxicity call was “inactive”.

Turning to `COc1ccccc1CN1C[C@@H](C)[C@H](OC)CN(C)C(=O)c2cc(NC(=O)Nc3ccccc3OC)ccc2OC[C@H]1C`, the cytotoxicity call is “inactive”.

For `COC(=O)CNC(=O)c1ccccc1`, the cytotoxicity call was “inactive”.

On to `O=C(N[C@H]1CC[C@H](CC(=O)N2CCOCC2)O[C@H]1CO)c1ccc2c(c1)OCO2`, for which the cytotoxicity call is “inactive”.

With `C[C@@H]1CN([C@H](C)CO)C(=O)c2cccc(NC(=O)Nc3cccc4ccccc34)c2O[C@@H]1CN(C)C(=O)NC1CCCCC1`, the cytotoxicity call was “inactive”.

With `C[C@@H]1CN([C@@H](C)CO)C(=O)Cc2cc(NC(=O)C3CC3)ccc2O[C@H]1CN(C)Cc1ccc2c(c1)OCO2`, the cytotoxicity call is “inactive”.

`CO[C@H]1O[C@@H](COC(C)=O)[C@@H](OC(C)=O)C(C#N)(C#N)[C@@H]1OC(C)=O`: the cytotoxicity call is “inactive”.

As to `C=CCN1C(=O)[C@@]2(O[C@@H](CCO)[C@H]([Si](C)(C)c3ccc(OC)cc3)[C@H]2C)c2cc(N(C=O)c3ccccc3)ccc21`, the cytotoxicity call was “active”.

On to `CC(C)(O)c1ccccc1CC[C@@H](SCC1(CC(=O)O)CC1)c1cccc(/C=C/c2ccc3ccc(Cl)cc3n2)c1`, for which the cytotoxicity call is “active”.

Regarding `COc1ccc(cc1)CN1CC[C@]2(CC1)CN([C@H](CO)c1[nH]c3cc(ccc3c12)OC)C(=O)Nc1ccc(cc1)F`, the cytotoxicity call is “inactive”.

For `CCS(=O)(=O)N1C[C@]2(CN(C2)C(=O)c2ccc3c(c2)OCO3)c2c(n(c3cc(ccc23)OC)C)[C@@H]1CO`, the cytotoxicity call was “inactive”.

Consider `COc1ccc(NC(=O)Nc2cccc3c2O[C@H](CN(C)C(=O)Nc2ccc(C(F)(F)F)cc2)[C@@H](C)CN([C@@H](C)CO)C3=O)cc1`, for which the cytotoxicity call was “inactive”.

With `Nc1ncnc(Cl)c1N`, the cytotoxicity call is “inactive”.

For `C[C@@H]1CN([C@H](C)CO)C(=O)c2cc(NC(=O)Nc3cccc4ccccc34)ccc2O[C@@H](C)CCCCO[C@@H]1CN(C)Cc1ccc2c(c1)OCO2`, the cytotoxicity call was “active”.

As to `CC1CCC2(C)C(C=O)=CCCC2C1(C)CC1OC(O)C(=O)C12CO2` (configuration not stated), the cytotoxicity call was “inactive”.

For the molecule `CO[C@H]1O[C@H](CO)[C@@H](OC(=O)Nc2ccc3c(c2)OCO3)[C@@H]2OC(=O)[C@H](Cc3cccc(Br)c3)C/C=C/C[C@@H](Cc3cccc(Br)c3)C(=O)O[C@@H]12`, the cytotoxicity call was “inactive”.

With `CCC(=O)Nc1ccc2c(c1)OC[C@@H](C)N(C(=O)CN1CCOCC1)C[C@H](C)[C@@H](OC)CN(C)C2=O`, the cytotoxicity call was “inactive”.

For `Cc1noc(C)c1S(=O)(=O)Nc1cccc2c1O[C@@H](CN(C)Cc1ccc3c(c1)OCO3)[C@@H](C)CN([C@@H](C)CO)C2=O`, the cytotoxicity call is “inactive”.

As for `C[C@H]1CN([C@@H](C)CO)C(=O)CCCn2nncc2CO[C@H]1CN(C)S(=O)(=O)c1cn(C)cn1`, the cytotoxicity call was “inactive”.

In the case of `C[C@H]1CN([C@@H](C)CO)C(=O)c2cc(NC(=O)C3CC3)ccc2O[C@H]1CN(C)Cc1ccc2c(c1)OCO2`, the cytotoxicity call was “inactive”.

As for `COc1ccc(S(=O)(=O)Nc2ccc3c(c2)C(=O)N([C@@H](C)CO)C[C@H](C)[C@@H](CN(C)S(=O)(=O)c2cccs2)O3)cc1`, the cytotoxicity call was “inactive”.

For `COc1ccc(S(=O)(=O)Nc2ccc3c(c2)C(=O)N([C@@H](C)CO)C[C@H](C)[C@H](CN(C)Cc2ccc(C(F)(F)F)cc2)OCCCC[C@H](C)O3)cc1`, the cytotoxicity call is “active”.

As for `CO[C@@H]1CN(C)C(=O)c2cc(NC(=O)c3ccccc3)ccc2OC[C@H](C)N(C(=O)CN(C)C)C[C@@H]1C`, the cytotoxicity call is “inactive”.

`C[C@H]1CN([C@@H](C)CO)C(=O)Cc2cc(NC(=O)Nc3ccc(F)cc3)ccc2O[C@H]1CN(C)Cc1ccc(C(=O)Nc2ccccc2N)cc1`: the cytotoxicity call is “active”.

As to `C[C@H]1CN([C@@H](C)CO)C(=O)c2cccc(NC(=O)Nc3ccc(C(F)(F)F)cc3)c2O[C@H]1CN(C)C(=O)Nc1ccc(F)cc1`, the cytotoxicity call was “inactive”.

Take `C[C@H]1CCCCO[C@H](CN(C)Cc2ccc(C(F)(F)F)cc2)[C@@H](C)CN([C@@H](C)CO)C(=O)c2cc(NS(=O)(=O)c3ccc(Cl)cc3)ccc2O1`: the cytotoxicity call is “active”.

Turning to `O=C(Nc1ccc(Cl)cc1)Nc1ccc(Cl)c(Cl)c1`, the cytotoxicity call was “active”.

`COC(=O)c1c2oc(c1C(=O)OC)C(=O)N[C@H](Cc1ccccc1)Cn1cc(nn1)CNC(=O)[C@H](Cc1ccccc1)NC(=O)N[C@@H](CO)CC2`: the cytotoxicity call was “inactive”.

`C[C@@H]1CN([C@H](C)CO)C(=O)c2cccc(NS(=O)(=O)c3ccc(F)cc3)c2O[C@@H]1CN(C)C(=O)Nc1ccc(C(F)(F)F)cc1`: the cytotoxicity call is “inactive”.

For the molecule `CO[C@H](C(=O)N(C)C[C@@H]1OCc2ccccc2-c2c(n(C)c3ccccc23)C(=O)N([C@@H](C)CO)C[C@@H]1C)c1ccccc1`, the cytotoxicity call was “inactive”.

For `C[C@@H]1CN([C@@H](C)CO)C(=O)c2cccc(NC(=O)Nc3ccc(F)cc3)c2O[C@H]1CN(C)Cc1ccc(Cl)c(Cl)c1`, the cytotoxicity call was “inactive”.

For `CN1C(=O)C[C@@H]2[C@@H]1CCN2C(=O)c1ccc[nH]1`, the cytotoxicity call was “inactive”.

Consider `C[C@H](CO)N1C[C@H](C)[C@H](CN(C)Cc2ccc(-c3ccccc3)cc2)Oc2ccc(NS(=O)(=O)c3ccc(Cl)cc3)cc2C1=O`, for which the cytotoxicity call was “active”.

Consider `C[C@H]1CN([C@@H](C)CO)C(=O)Cc2cc(NS(=O)(=O)c3cccs3)ccc2O[C@H]1CN(C)Cc1ccc(Oc2ccccc2)cc1`, for which the cytotoxicity call was “inactive”.

Take `O=C(O[C@@H]1O[C@@H]2COC(=O)c3cc(O)c(O)c(O)c3-c3c(cc(O)c(O)c3O)C(=O)O[C@H]2[C@H](OC(=O)c2cc(O)c(O)c(O)c2)[C@H]1OC(=O)c1cc(O)c(O)c(O)c1)c1cc(O)c(O)c(O)c1`: the cytotoxicity call is “active”.

For the molecule `CC(C)NC(=O)Nc1ccc2c(c1)C(=O)N([C@@H](C)CO)C[C@@H](C)[C@H](CN(C)Cc1ccc3c(c1)OCO3)O2`, the cytotoxicity call was “inactive”.

Take `C[C@@H]1CN([C@H](C)CO)C(=O)c2cc(NC(=O)Nc3ccc(F)cc3)ccc2O[C@@H]1CN(C)Cc1ccc(Cl)c(Cl)c1`: the cytotoxicity call is “inactive”.

Regarding `C[C@H]1CN([C@@H](C)CO)C(=O)Cc2cc(NC(=O)Nc3cc(Cl)cc(Cl)c3)ccc2O[C@H]1CN(C)S(=O)(=O)c1ccc(Oc2ccccc2)cc1`, the cytotoxicity call is “inactive”.

In the case of `C[C@@H]1CN([C@H](C)CO)C(=O)c2cc(NC(=O)Nc3ccc(C(F)(F)F)cc3)ccc2O[C@@H]1CN(C)Cc1ccc2c(c1)OCO2`, the cytotoxicity call is “inactive”.

In the case of `COc1ccc(NC(=O)Nc2cccc3c2O[C@@H](CN(C)CC2CCCCC2)[C@H](C)CN([C@@H](C)CO)C3=O)cc1`, the cytotoxicity call is “inactive”.

Take `C[C@H](CO)N1C[C@H](C)[C@H](CN(C)CC2CCOCC2)Oc2ncc(C#CCc3ccccc3)cc2C1=O`: the cytotoxicity call was “inactive”.

For `C[C@H](CO)N1C[C@H](C)[C@@H](CN(C)C(=O)Nc2cccc3ccccc23)Oc2c(NS(=O)(=O)c3ccc(F)cc3)cccc2C1=O`, the cytotoxicity call was “inactive”.

`CC(C)NC(=O)Nc1cccc2c1O[C@H](CN(C)Cc1ccc(C(=O)O)cc1)[C@H](C)CN([C@@H](C)CO)C2=O`: the cytotoxicity call was “inactive”.

As for `COC(=O)COc1nsnc1N1CCOCC1`, the cytotoxicity call was “inactive”.

Turning to `COc1ccc([Si](C)(C)[C@H]2[C@H](CC(=O)N(CCO)Cc3ccccc3)O[C@@]3(C(=O)N(Cc4cccc(N5CCCCC5=O)c4)c4ccccc43)[C@@H]2C)cc1`, the cytotoxicity call was “inactive”.

Turning to `COc1ccc([Si](C)(C)[C@@H]2[C@@H](CC(=O)N3Cc4ccccc4C[C@H]3CO)O[C@]3(C(=O)N(Cc4ccc(I)cc4)c4ccccc43)[C@H]2C)cc1`, the cytotoxicity call is “inactive”.

For the molecule `C[C@H](CO)N1C[C@H](C)[C@@H](CN(C)Cc2ccc(Cl)c(Cl)c2)Oc2ccc(NC(=O)Cc3cn(C)c4ccccc34)cc2C1=O`, the cytotoxicity call is “inactive”.

In the case of `Cc1ccccc1S(=O)(=O)N1C[C@@H](O)COC[C@H]2O[C@H](CC(=O)N3CCOCC3)CC[C@@H]21`, the cytotoxicity call is “inactive”.

As to `COc1ccc2c3c([nH]c2c1)[C@H](CO)N(C[C@]13CCN(CC1)C(=O)Nc1ccc(cc1)F)C(=O)c1ccc(cc1)F`, the cytotoxicity call is “inactive”.

Turning to `COc1ccc(NC(=O)N(C)C[C@@H]2OCc3ccccc3-c3c(n(C)c4ccccc34)C(=O)N([C@H](C)CO)C[C@H]2C)cc1`, the cytotoxicity call was “inactive”.

Consider `C[C@@H]1CCCCO[C@H](CN(C)C(=O)Nc2cccc3ccccc23)[C@@H](C)CN([C@@H](C)CO)C(=O)c2cc(NC(=O)c3ccncc3)ccc2O1`, for which the cytotoxicity call is “active”.

Regarding `Cc1ccc(S(=O)(=O)Nc2ccc3c(c2)C(=O)N([C@@H](C)CO)C[C@H](C)[C@H](CN(C)Cc2ccc(C(F)(F)F)cc2)OCCCC[C@H](C)O3)cc1`, the cytotoxicity call is “inactive”.

As to `C[C@H]1CN([C@@H](C)CO)C(=O)c2cc(NS(=O)(=O)c3ccc(F)cc3)ccc2O[C@H]1CN(C)Cc1ccc(Oc2ccccc2)cc1`, the cytotoxicity call was “inactive”.

As to `O=S(=O)(NCC[C@@H]1CC[C@@H](NS(=O)(=O)c2ccccc2Cl)[C@@H](CO)O1)c1ccc(F)cc1`, the cytotoxicity call is “inactive”.

For the molecule `CC(C)(C)S(=O)N1Cc2cc(C(=O)Nc3ccc(-c4ccccc4)cc3)nc(-c3cccc(-c4cccc(F)c4)c3)c2[C@@H]1CCO` (some centres not stated), the cytotoxicity call is “active”.

In the case of `COc1ccc(S(=O)(=O)Nc2ccc3c(c2)C(=O)N([C@@H](C)CO)C[C@@H](C)[C@H](CN(C)Cc2ccc(C(F)(F)F)cc2)OCCCC[C@@H](C)O3)cc1`, the cytotoxicity call is “active”.

Turning to `C[C@@H]1CN([C@H](C)CO)C(=O)c2cc(NC(=O)Nc3ccccc3)ccc2O[C@@H](C)CCCCO[C@H]1CN(C)C(=O)C1CCCCC1`, the cytotoxicity call is “inactive”.

Turning to `C[C@H]1CN([C@@H](C)CO)C(=O)c2cccc(NC(=O)C3CCOCC3)c2O[C@@H]1CN(C)C(=O)NC1CCCCC1`, the cytotoxicity call was “inactive”.

On to `Cn1cnc(CCNC(=O)C[C@H]2CC[C@@H]3[C@H](COC[C@H](O)CN3C(=O)Nc3ccc(Cl)cc3)O2)c1`, for which the cytotoxicity call was “inactive”.

As for `C[C@H](CO)N1C[C@H](C)[C@H](CN(C)Cc2ccc(Cl)c(Cl)c2)Oc2ccc(NC(=O)Cc3ccccc3)cc2C1=O`, the cytotoxicity call is “inactive”.

As to `COc1ccc(S(=O)(=O)N(C)C[C@H]2Oc3ncc(-c4ccncc4)cc3C(=O)N([C@@H](C)CO)C[C@@H]2C)cc1`, the cytotoxicity call was “inactive”.

As for `C[C@H]1CN([C@@H](C)CO)C(=O)c2cc(NS(=O)(=O)c3ccc(F)cc3)ccc2O[C@H]1CN(C)S(=O)(=O)c1ccccc1`, the cytotoxicity call is “inactive”.
